Hits are enriched below; roughly 0.33% of the tested compounds scored in any of these assays.
FXIIa single = human FXIIa protease inhibitors, primary screen, biochemical, single well | Coagulation factor XII (Homo sapiens), P00748 | purified human FXIIa, AMC substrate fluorescence, 2 h | inhibition, % at 10 µM | 33,000 tested, 0.2% active; in the data active = inhibition above about 30%;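 also: 0% = enzyme with vehicle only and 100% = no enzyme blank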
FXIa inh = human FXIa protease inhibitors, primary screen, biochemical, single compound per well; Coagulation factor XI (Homo sapiens), P03951; purified human FXIa, fluorogenic AMC substrate cleavage; inhibition, % at 10 µM; 33,000 tested, 0.3% active; AID 687, 2007;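 active = inhibition above 40% in the primary screen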;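 also: 0% = enzyme without compound and 100% = blank wells lacking enzyme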
Active calls of the source: *.

SMILES | FXIIa single | FXIa inh
CC(C)CC(c1nnnn1C(C)C)N1CCN(c2ccccc2)CC1 (configuration not stated) | 3 | 6
O=C(c1cn(-c2ccccc2)nc1-c1ccncc1)n1nnc2ccccc21 | 89* | 96*
CC(C)C(=O)Nc1cccc(C(=O)Nc2nnc(C(C)(C)C)s2)c1 | 6 | 0
O=C(CN1C2CCCC1CC(NC(=O)c1ccccc1)C2)Nc1nccs1 (configuration not stated) | 3 | 1
O=C(CSc1nc(-c2ccccc2)c(-c2ccccc2)[nH]1)NCCN1C(=O)CSC1=O | 5 | 0
CCOc1ccc(OCC)c(NC(=O)Nc2ccc3c(c2)N(C)C(=O)CS3)c1 | 6 | 6
COc1ccc(Cn2nnnc2C(c2ccccc2Cl)N2CCC(C(N)=O)CC2)cc1 (configuration not stated) | 2 | 45*
Clc1ccc(-c2nnnn2-c2ccc(Cl)c(Cl)c2)cc1Cl | -2 | -1
CC1(C)c2ssc(=S)c2-c2ccccc2N1C(=O)c1ccco1 | 34* | 4
Cc1ccc2c(c1)-c1c(ssc1=S)C(C)(C)N2C(=O)c1ccco1 | 8 | 7
O=c1c(-c2ccnn2-c2cccc(Cl)c2)cnc2n1CCS2 | 18 | -5
CCCC1CCc2c(sc(N)c2C(N)=O)C1 (configuration not stated) | 7 | 52*
Cc1ccc(C(=O)ONc2ccc(N=NC(=O)c3ccccc3O)cc2)cc1 | 15 | 43*
CC1=C(C#N)C(Nc2ccc(Cl)cn2)(C(F)(F)F)C(=O)N1 (configuration not stated) | 5 | -5
O=C(O)c1cn(-c2ccccc2)nc1-c1cccnc1 | -1 | 2
O=C(Oc1cccc(-n2cnnn2)c1)c1ccco1 | 47* | 45*
O=C(Cc1ccccc1)Nc1cc(C(=O)c2ccccc2)ccc1N1CCOCC1 | -10 | -9
Cc1ccc(NS(=O)(=O)c2ccc(OCC(=O)N3CCOCC3)cc2)cc1 | 8 | 99*
Cn1nnnc1SCC(=O)N(C1CCCCC1)C1CCCCC1 | -14 | 106*
COc1ccc(C)cc1S(=O)(=O)N1c2ccccc2CC1C (configuration not stated) | 2 | -6
COc1ccc(OCCSc2ncn[nH]2)cc1 | -15 | 43*
CN(C)S(=O)(=O)c1ccc(NC(=O)c2c(F)cccc2Cl)cc1 | 17 | -11
Cc1ccc(S(=O)(=O)N2CCCN(S(=O)(=O)c3ccc4ccccc4c3)CC2)cc1 | -13 | 2
Cn1c(SCC(=O)NC(C)(C)C)nnc1-c1cnccn1 | 6 | 5
COc1ccccc1N(CC(=O)NCc1ccccc1)C(=O)CCC(=O)Nc1ccccn1 | 10 | -1
CCOc1cc(S(=O)(=O)NCc2ccccc2)c(OCC)cc1-n1cnnn1 | 5 | -2
O=S(=O)(Nc1ccc(S(=O)(=O)Nc2cccc3ccccc23)cc1)c1ccccc1 | 6 | -4
COc1ccc2c(c1)CCc1c(C(=O)NCc3ccc(Cl)cc3)noc1-2 | 81* | 2

Compound activity deposited in PubChem by PCMD.
